A short description of assay [1]: Human pregnane X receptor (PXR) small molecule agonists, qHTS cell viability counter screen (AID 1346977). Further: nearly all actives have a fitted effect of over 50% in size. Further: potency means the concentration at half of the fitted maximal effect. The method, boiled down:
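PXR-Luc HepG2 cells (2,000/well, 5% charcoal-stripped FBS) preincubated 5 hr, then exposed to compounds 24 hr at 37 C. Viability read in the same wells by CellTiter-Fluor fluorescence, reagent added at 23 hr, 1 hr incubation.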
A general note: qHTS replaces the single test concentration by a dilution series.

Assay [2] is described as follows: Caspase-3/7 induction in HepG2 cells by small molecules, qHTS assay (AID 1346978). Further: nearly all actives have a fitted effect of over 15% in size. A digest of the protocol:
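Wild-type HepG2 cells (2,000/well) were settled 5 h at 37 C, 5% CO2, then exposed to compounds in DMSO for 17 h. Caspase-3/7 activity was read by luminescence 30 min after adding Caspase-Glo 3/7 reagent at room temperature.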

A short description of assay [3]: Caspase-3/7 induction in CHO-K1 cells by small molecules, qHTS assay (AID 1346980). Further: nearly all actives have a fitted effect of over 15% in size. The method, boiled down:
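Wild-type cells were seeded at 1,500 per well and settled 5 hr at 37 C, 5% CO2, then exposed to DMSO-dissolved compounds for 17 hr. Caspase-Glo 3/7 reagent was added, and luminescence was read after 30min at room temperature.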

Assay [4] can be described thus: Caspase-3/7 induction in HepG2 cells by small molecules, qHTS cell viability counter screen (AID 1346981). Further: nearly all actives have a fitted effect of over 30% in size. Further: potency means the concentration at half of the fitted maximal effect. A digest of the protocol:
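The parent HepG2 line is plated at 2,000 cells per well and rested 5 hr before compound pinning from DMSO stocks. Following a 16-hr treatment at 37 C, a fluorogenic live-cell substrate (CellTiter-Fluor) reports viability after 1 hr.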

The target in assay [5] is Nuclear receptor subfamily 1 group I member 2 (Homo sapiens) (UniProt O75469). The assay can be described thus: Human pregnane X receptor (PXR) small molecule agonists, qHTS assay (AID 1346982). Further: nearly all actives have a fitted effect of over 35% in size. Further: potency means the concentration at half of the fitted maximal effect. A digest of the protocol: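 After plating in 5% charcoal-stripped FBS and a 5 hr rest, PXR-Luc HepG2 cells received compounds in DMSO. Following 24 hr at 37 C, ONE-Glo was added and light output read.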

The target of assay [6] is Cytochrome P450 2D6 (Homo sapiens) (UniProt P10635). The assay can be described thus: Cytochrome P450 Family 2 Subfamily D Member 6 (CYP2D6) small molecule antagonists: luciferase reporter qHTS assay (AID 1671196). Further: nearly all actives have a fitted effect of over 50% in size. Further: potency means the concentration at half of the fitted maximal effect. A digest of the protocol: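 Quantitative HTS of Tox21 chemicals against CYP2D6 using a luminescent proluciferin substrate. After NADPH addition, 1 h room-temperature reaction; luminescence recorded 20 min post detection reagent.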
(In a reporter assay the amount or activity of a reporter protein is the signal.)

In assay [7] the target is Cytochrome P450 2C19 (Homo sapiens) (UniProt P33261). The assay can be described thus: Cytochrome P450 Family 2 Subfamily C Member 19 (CYP2C19) small molecule antagonists: luciferase reporter qHTS assay (AID 1671197). Further: nearly all actives have a fitted effect of over 65% in size. Further: potency means the concentration at half of the fitted maximal effect. The method, boiled down: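 P450-Glo CYP2C19 system: enzyme-substrate mix with compound 10 min at room temperature, then NADPH regeneration solution, 1 h at 37C. Proluciferin-to-luciferin conversion detected by luminescence after 20 min with detection reagent; ketoconazole as positive control.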

Assay [8] concerns the target Cytochrome P450 2C9 (Homo sapiens) (UniProt P11712). The assay can be described thus: Cytochrome P450 Family 2 Subfamily C Member 9 (CYP2C9) small molecule antagonists: luciferase reporter qHTS assay (AID 1671198). Further: nearly all actives have a fitted effect of over 50% in size. Further: potency means the concentration at half of the fitted maximal effect. The method, boiled down:
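CYP2C9 activity was measured with a P450-Glo proluciferin substrate. Enzyme–substrate mix was held with compound for 10 min at room temperature, then NADPH regeneration solution was added for 1 h at 37C. Luciferin product was read as luminescence.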

Assay [9] deals with Cytochrome P450 1A2 (Homo sapiens) (UniProt P05177). The assay can be described thus: Cytochrome P450 Family 1 Subfamily A Member 2 (CYP1A2) small molecule antagonists: luciferase reporter qHTS assay (AID 1671199). Further: nearly all actives have a fitted effect of over 50% in size. Further: potency means the concentration at half of the fitted maximal effect. A digest of the protocol:
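Quantitative high-throughput format using the P450-Glo CYP1A2 system. Reaction initiated by NADPH regeneration solution, 1 h at room temperature, then stopped with detection reagent; luminescence measured 20 min later.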

Assay [10] addresses Voltage-gated inwardly rectifying potassium channel KCNH2 (Homo sapiens) (UniProt Q12809). The assay can be described thus: Human Ether-a-go-go-Related Gene (hERG) channel small molecule antagonists: fluorescence cell-based qHTS assay (AID 1671200). Further: nearly all actives have a fitted effect of over 50% in size. Further: potency means the concentration at half of the fitted maximal effect. A digest of the protocol: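 hERG-U2OS cells plated overnight at 37 C, loaded with FluxOR II dye 1 h at RT in dark; after 10 min, thallium stimulus added. Fluorescence (480/540 nm) read kinetically for 2 min at 1 s intervals.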
A general note: hERG is a cardiac potassium channel; its block is linked to QT prolongation.

Assay [11] has as its target Cytochrome P450 3A4 (Homo sapiens) (UniProt P08684). The assay can be described thus: Cytochrome P450 Family 3 Subfamily A Member 4 (CYP3A4) small molecule antagonists: luciferase reporter qHTS assay (AID 1671201). A digest of the protocol:
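P450-Glo CYP3A4 luminescent assay: compounds preincubated 10 min at room temperature with enzyme and proluciferin substrate, NADPH regeneration added, 1 h room-temperature reaction, stopped with luciferin detection reagent; luminescence read after 20 min. Ketoconazole positive control.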

The target in assay [12] is Acetylcholinesterase (Homo sapiens) (UniProt P22303). The assay can be described thus: Acetylcholinesterase (AChE) small molecule antagonists: colormetric cell-based qHTS assay (AID 1347395; calls by dose curve; further: nearly all actives have a fitted effect of over 30% in size; further: potency means the concentration at half of the fitted maximal effect). A digest of the protocol:
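SH-SY5Y cells attached overnight, exposed to compound 30 min at 37 C, then given DTNB/acetylthiocholine; after 90 min at 37 C, colorimetric thiocholine read gives cellular AChE activity.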

For assay [13] the target is unchanged. The assay can be described thus: Acetylcholinesterase (AChE) small molecule antagonists: enzyme-based qHTS assay (AID 1347397; calls by dose curve; further: nearly all actives have a fitted effect of over 55% in size). Particulars: Potency: AChE enzyme activity inhibition. The method, boiled down: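 Compound or DMSO vehicle was pin-transferred onto recombinant human AChE (50 mU/mL as dispensed) and left 30 min at room temperature. Acetylthiocholine with DTNB then started the reaction, read colorimetrically 10 min later.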

For assay [14] the target is unchanged. The assay can be described thus: Acetylcholinesterase (AChE) small molecule antagonists: fluorescence cell-based qHTS assay (AID 1347398; calls by dose curve; further: nearly all actives have a fitted effect of over 50% in size). The note with it: Potency: AChE activity. The method, boiled down: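 Using neuroblastoma SH-SY5Y cells as the enzyme source, test chemicals are preincubated 30 min at 37 C; AChE-driven acetylthiocholine cleavage is then quantified by thiocholine-dependent Thiolite Green fluorescence after 40 min at room temperature.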

For assay [15] the target is unchanged. The assay can be described thus: Acetylcholinesterase (AChE) small molecule antagonists: enzyme-based qHTS assay with human liver microsomes (AID 1347399; calls by dose curve; further: nearly all actives have a fitted effect of over 60% in size). Particulars: Potency: qHTS inhibition. The method, boiled down: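 Recombinant human AChE (50 mU/mL in the enzyme mix) and human liver microsomes (0.25 mg/mL final) were preincubated with compound and NADPH (0.25 mg/mL final) for 30 min at 37 C. Acetylthiocholine/DTNB was then added; thiocholine was read colorimetrically after 10 min at room temperature.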

Assay [16] in a line: Caspase-3/7 induction in CHO-K1 cells by small molecules, qHTS cell viability counter screen (AID 1346979). Further: potency means the concentration at half of the fitted maximal effect; nearly all actives have a fitted effect of over 35% in size. The method, boiled down:
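Wild-type CHO-K1 cells (1,500/well) treated with compound after 5 h plating; after 16 h at 37C, viability read as CellTiter-Fluor fluorescence following 1 h reagent incubation, in the same wells as the caspase read.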

Each structure is given as a SMILES string. Several values for one entry are separate records, joined by “and”; a condition that tells them apart may be missing. Equal values may be shown once. Results filed as inconclusive are left out. A structure can be active in one record and inactive in another. Activity calls are given as the source filed them. Unless noted, the call rests on the fitted dose curve; in most records, active means well fitted curve in the direction sought with a large enough effect in the repeat runs; inconclusive means weak or mixed curves; inactive means no such curve, though single readings can be large; an effect the other way counts as inactive or inconclusive.

The source of these data is PubChem BioAssay (Tox21).

Chain of Voltage-gated inwardly rectifying potassium channel KCNH2 (Homo sapiens) (Q12809 whole entry, looked up): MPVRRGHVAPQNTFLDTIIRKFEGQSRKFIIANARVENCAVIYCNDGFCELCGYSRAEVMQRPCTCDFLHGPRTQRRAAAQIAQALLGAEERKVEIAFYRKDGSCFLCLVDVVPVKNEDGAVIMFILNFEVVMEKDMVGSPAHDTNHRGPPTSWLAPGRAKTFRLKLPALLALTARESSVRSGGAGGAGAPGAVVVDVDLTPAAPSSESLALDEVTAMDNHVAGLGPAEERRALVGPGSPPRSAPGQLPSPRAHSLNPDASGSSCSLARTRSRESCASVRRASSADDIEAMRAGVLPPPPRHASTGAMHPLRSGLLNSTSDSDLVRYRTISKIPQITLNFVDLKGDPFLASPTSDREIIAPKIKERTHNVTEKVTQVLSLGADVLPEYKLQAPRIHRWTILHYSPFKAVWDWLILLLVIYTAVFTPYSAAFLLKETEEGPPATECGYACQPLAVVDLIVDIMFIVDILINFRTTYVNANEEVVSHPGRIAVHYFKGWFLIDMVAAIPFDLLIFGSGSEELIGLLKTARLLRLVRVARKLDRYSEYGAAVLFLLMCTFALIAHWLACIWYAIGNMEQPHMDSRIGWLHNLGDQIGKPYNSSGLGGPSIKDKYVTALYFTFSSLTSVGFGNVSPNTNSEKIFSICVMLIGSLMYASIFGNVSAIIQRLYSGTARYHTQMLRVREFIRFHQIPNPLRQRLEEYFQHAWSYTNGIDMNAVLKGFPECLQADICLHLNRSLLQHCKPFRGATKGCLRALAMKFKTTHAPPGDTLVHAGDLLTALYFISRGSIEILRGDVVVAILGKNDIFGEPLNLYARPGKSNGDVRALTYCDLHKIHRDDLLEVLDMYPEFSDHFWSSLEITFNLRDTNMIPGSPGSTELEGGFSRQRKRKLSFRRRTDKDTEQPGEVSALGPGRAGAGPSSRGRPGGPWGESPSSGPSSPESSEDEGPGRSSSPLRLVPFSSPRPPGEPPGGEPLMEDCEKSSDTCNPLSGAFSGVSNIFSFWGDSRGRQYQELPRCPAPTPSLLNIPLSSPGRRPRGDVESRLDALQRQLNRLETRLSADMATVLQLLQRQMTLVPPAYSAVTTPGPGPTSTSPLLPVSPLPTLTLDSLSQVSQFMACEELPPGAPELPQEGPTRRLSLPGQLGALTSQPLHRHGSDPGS
Chain of Cytochrome P450 2D6 (Homo sapiens) (P10635 whole entry, looked up): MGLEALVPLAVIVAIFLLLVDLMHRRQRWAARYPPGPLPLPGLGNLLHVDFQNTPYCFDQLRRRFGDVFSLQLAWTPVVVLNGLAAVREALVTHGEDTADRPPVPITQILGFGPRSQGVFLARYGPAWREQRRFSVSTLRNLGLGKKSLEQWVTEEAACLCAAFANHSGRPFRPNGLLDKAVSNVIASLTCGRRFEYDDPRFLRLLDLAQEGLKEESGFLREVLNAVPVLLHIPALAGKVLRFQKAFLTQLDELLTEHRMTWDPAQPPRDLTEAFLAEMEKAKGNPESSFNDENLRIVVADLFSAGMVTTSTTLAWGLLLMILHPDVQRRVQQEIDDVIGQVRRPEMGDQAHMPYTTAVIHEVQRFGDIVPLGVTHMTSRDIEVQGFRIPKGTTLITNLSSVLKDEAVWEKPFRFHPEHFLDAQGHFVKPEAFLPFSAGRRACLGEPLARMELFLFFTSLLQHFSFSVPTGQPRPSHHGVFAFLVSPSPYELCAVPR
Chain of Cytochrome P450 1A2 (Homo sapiens) (P05177 whole entry, looked up): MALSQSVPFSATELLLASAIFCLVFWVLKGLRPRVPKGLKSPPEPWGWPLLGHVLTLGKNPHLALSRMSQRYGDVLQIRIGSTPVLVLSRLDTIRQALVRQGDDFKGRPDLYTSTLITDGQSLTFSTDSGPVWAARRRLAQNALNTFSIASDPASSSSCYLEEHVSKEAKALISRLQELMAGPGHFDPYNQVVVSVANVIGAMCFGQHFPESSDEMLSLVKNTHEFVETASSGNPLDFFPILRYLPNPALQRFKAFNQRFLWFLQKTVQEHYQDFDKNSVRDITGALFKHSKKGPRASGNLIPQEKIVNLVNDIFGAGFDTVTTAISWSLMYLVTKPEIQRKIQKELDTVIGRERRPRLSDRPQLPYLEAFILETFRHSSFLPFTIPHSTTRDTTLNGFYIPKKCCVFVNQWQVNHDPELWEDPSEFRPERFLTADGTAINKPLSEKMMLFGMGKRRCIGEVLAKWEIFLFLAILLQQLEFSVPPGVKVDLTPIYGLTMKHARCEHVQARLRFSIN
Chain of Nuclear receptor subfamily 1 group I member 2 (Homo sapiens) (O75469 whole entry, looked up): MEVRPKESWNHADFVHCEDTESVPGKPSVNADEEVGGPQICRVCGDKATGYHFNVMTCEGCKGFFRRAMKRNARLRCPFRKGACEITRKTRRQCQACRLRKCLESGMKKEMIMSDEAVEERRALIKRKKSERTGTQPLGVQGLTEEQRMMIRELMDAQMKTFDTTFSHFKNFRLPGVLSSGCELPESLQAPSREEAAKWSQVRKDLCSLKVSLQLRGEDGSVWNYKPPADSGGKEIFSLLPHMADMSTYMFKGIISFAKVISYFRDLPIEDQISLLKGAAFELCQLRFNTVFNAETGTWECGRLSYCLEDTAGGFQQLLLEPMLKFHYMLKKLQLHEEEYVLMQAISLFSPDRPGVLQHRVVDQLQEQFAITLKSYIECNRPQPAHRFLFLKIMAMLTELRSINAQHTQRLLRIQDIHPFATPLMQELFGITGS
Chain of Cytochrome P450 2C19 (Homo sapiens) (P33261 whole entry, looked up): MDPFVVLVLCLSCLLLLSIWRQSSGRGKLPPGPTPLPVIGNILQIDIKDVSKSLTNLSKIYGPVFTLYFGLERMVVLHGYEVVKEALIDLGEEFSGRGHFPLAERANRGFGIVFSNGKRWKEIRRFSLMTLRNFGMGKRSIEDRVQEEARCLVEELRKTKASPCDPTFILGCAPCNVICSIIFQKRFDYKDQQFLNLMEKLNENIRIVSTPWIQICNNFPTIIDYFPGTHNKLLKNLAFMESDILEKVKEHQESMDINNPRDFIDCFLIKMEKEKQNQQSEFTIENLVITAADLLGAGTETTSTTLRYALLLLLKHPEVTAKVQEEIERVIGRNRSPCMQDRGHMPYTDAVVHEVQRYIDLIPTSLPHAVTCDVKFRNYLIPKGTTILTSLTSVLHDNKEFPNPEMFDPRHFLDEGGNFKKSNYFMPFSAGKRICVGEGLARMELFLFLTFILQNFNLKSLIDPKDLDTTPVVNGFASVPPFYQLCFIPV
Chain of Acetylcholinesterase (Homo sapiens) (P22303 whole entry, looked up): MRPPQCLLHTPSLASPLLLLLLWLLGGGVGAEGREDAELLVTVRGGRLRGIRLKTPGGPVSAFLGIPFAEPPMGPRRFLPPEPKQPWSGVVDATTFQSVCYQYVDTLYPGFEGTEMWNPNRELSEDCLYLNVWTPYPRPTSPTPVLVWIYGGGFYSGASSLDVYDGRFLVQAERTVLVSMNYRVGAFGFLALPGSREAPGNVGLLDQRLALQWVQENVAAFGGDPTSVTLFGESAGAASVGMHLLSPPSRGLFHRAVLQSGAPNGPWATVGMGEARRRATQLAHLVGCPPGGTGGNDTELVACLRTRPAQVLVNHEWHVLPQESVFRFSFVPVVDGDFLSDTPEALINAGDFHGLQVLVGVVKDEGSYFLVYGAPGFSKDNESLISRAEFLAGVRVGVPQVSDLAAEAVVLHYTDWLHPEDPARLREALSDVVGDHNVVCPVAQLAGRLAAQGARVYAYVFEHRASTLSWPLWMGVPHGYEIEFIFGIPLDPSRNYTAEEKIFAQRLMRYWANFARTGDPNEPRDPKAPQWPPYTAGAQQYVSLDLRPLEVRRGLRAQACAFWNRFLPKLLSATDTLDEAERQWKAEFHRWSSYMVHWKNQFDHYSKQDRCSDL
Chain of Cytochrome P450 2C9 (Homo sapiens) (P11712 whole entry, looked up): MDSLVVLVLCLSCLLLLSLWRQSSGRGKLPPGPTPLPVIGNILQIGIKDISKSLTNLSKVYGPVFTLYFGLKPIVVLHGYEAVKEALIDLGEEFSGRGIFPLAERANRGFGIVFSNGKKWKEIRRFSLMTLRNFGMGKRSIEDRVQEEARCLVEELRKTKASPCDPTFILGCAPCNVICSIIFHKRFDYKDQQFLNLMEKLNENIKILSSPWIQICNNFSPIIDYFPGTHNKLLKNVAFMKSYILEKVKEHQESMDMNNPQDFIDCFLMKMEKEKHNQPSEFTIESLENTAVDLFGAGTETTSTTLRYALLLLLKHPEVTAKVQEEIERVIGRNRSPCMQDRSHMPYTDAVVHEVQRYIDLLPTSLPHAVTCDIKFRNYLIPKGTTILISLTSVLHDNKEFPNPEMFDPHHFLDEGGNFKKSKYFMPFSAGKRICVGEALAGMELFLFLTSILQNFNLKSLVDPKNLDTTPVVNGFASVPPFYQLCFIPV
Chain of Cytochrome P450 3A4 (Homo sapiens) (P08684 whole entry, looked up): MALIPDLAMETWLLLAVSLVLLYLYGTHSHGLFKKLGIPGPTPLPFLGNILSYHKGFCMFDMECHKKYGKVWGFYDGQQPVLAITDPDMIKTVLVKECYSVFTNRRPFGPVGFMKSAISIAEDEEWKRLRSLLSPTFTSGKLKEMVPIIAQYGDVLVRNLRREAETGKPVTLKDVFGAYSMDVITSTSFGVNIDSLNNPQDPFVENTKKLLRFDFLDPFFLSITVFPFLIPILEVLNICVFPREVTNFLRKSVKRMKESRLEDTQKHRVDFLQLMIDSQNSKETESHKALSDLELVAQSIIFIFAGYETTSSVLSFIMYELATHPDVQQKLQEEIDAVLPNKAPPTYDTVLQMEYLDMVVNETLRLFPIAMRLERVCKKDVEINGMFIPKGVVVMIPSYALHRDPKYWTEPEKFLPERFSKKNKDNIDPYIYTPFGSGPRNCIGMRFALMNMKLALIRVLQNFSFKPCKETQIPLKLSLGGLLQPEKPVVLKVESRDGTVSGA

`CCNCC`: the Potency entry in assay [1], in assay [2], in assay [3], in assay [4], in assay [5] and in [6] was “inactive” in each case. For the same compound, the Potency result in assay [7], in [8], in assay [10] and in assay [11] was “inactive” throughout. In assay [9], the Potency entry was “inactive and 28.3 µM (active)”.
As for `COc1ccc(C=O)cc1OC`, the Potency result in assay [1], in assay [2], in assay [3], in [4], in [5] and in assay [12] was “inactive” each time. For the same compound, the Potency entry in [13], in assay [14], in assay [15], in assay [6], in [8] and in assay [10] was “inactive” throughout. Also, the Potency was 9.04 µM (active) and 71 µM (active) in [7]; 32.1 µM (active) and 31.7 µM (active) in [9].
As to `O=[N+]([O-])c1ccc(Cl)c([N+](=O)[O-])c1`, the Potency in assay [1] is 31.6 µM (active) and 21.7 µM (active); in assay [4], 55.3 µM (active) and 48.6 µM (active); in assay [5] it was 9.84 µM (active) and 15.4 µM (active); in assay [12] it was 64.3 µM (active) and 63.3 µM (active); in assay [7], 40.6 µM (active) and 79.6 µM (active); in [9] it was 12.8 µM (active) and 11.2 µM (active). Further, the Potency result in assay [2], in [3], in assay [13], in [14], in assay [15] and in [10] was “inactive” in each case.
As to `OC(c1ccc(Cl)cc1)(c1cncnc1)c1ccccc1Cl` (centres undefined), the Potency entry in assay [1], in assay [2], in assay [3], in assay [12], in assay [13] and in assay [14] was “inactive” each time. In addition, in assay [15], the Potency result is “inactive”. The Potency in assay [16] was 62.2 µM (active); in [5], 31.2 µM (active) and 30.6 µM (active); in assay [6], 36.2 µM (active) and 35.6 µM (active); in assay [7] it was 229 nM (active) and 283 nM (active); in assay [8], 7.23 µM (active) and 6.33 µM (active); in assay [10], 49.8 µM (active) and 54.9 µM (active).
As for `Clc1cccc(Cl)c1`, the Potency result in [1], in [2], in [3], in assay [4], in assay [5] and in [12] was “inactive” in each case. Besides, the Potency result in [13], in [14], in [15], in [6], in assay [8] and in assay [10] was “inactive” in each case. Also, the Potency in assay [7] is 62.8 µM (active) and inactive.
In the case of `COP(=S)(OC)SCn1nnc2ccccc2c1=O`, the Potency result in [1], in assay [2], in assay [3], in assay [4], in assay [15] and in assay [10] was “inactive” each time. The Potency was 53.4 µM (active) in assay [5]; 55.3 µM (active) and 39.9 µM (active) in assay [6]; 1.1 µM (active) and 894 nM (active) in assay [7]; 5.53 µM (active) and 3.99 µM (active) in assay [8]; 27.7 µM (active) and 28.3 µM (active) in [9].
As to `CCCCOCCOC(C)=O`, the Potency entry in [1], in assay [2], in assay [3], in assay [4], in assay [5] and in assay [12] was “inactive” throughout. The Potency entry in [13], in [14], in [15], in [6], in assay [8] and in assay [9] was “inactive” each time. Besides, the Potency result in [10] and in assay [11] was “inactive” each time. In [7], the Potency was 77.6 µM (active) and inactive.
